# Measurements taken from the supplement of paper PMC13380429.
# How the values were obtained:
# [1] = system: Vero E6 infected with SARS-CoV-2; test: morphology score (similarity to uninfected cells); higher = more like uninfected cells; conditions: 24 h
# [2] = system: Vero E6 infected with SARS-CoV-2; test: SARS-CoV-2 infection rate relative to infected DMSO; higher = more infection, active = 60 or less; conditions: 24 h
structure (smiles),measurement,setting,value
C[C@@H]1CC[C@@]2(OC1)O[C@H]1C[C@H]3[C@@H]4CC=C5C[C@@H](O)CC[C@]5(C)[C@H]4CC[C@]3(C)[C@H]1[C@@H]2C [diosgenin] (10 µM),morphology score,[1],0.114
same,SARS-CoV-2 infection rate,[2],106% (inactive)
OC(CCCN1CCCCC1)(c1ccccc1)c1ccccc1 [diphenidol] (10 µM),morphology score,[1],-0.109
same,SARS-CoV-2 infection rate,[2],104% (inactive)
N[C@@H](C(=O)O)c1ccc(C(=O)O)c(C(=O)O)c1 (racemic) (10 µM),morphology score,[1],0.105
same,SARS-CoV-2 infection rate,[2],98.2% (inactive)
CC(C)C[C@H](NC(=O)[C@H](CCc1ccccc1)NC(=O)CN1CCOCC1)C(=O)N[C@@H](Cc1ccccc1)C(=O)N[C@@H](CC(C)C)C(=O)[C@@]1(C)CO1 [carfilzomib] (0.833333 µM),morphology score,[1],0.00273
same,SARS-CoV-2 infection rate,[2],42% (active)
O=C(O)C(O)Cc1ccc(O)c(O)c1 (centres undefined) [sodium-danshensu] (10 µM),morphology score,[1],0.114
same,SARS-CoV-2 infection rate,[2],106% (inactive)
CCCCCCCC/C=C/CCCCCCCC(=O)OC[C@H]1O[C@@H](n2ccc(N)nc2=O)C(F)(F)[C@@H]1O [gemcitabine-elaidate] (0.833333 µM),morphology score,[1],0.0895
same,SARS-CoV-2 infection rate,[2],112% (inactive)
C[N+]1([O-])[C@@H]2C[C@@H](OC(=O)[C@H](CO)c3ccccc3)C[C@H]1[C@@H]1O[C@@H]12 (some centres undefined) [scopolamine-N-oxide] (10 µM),morphology score,[1],0.142
same,SARS-CoV-2 infection rate,[2],107% (inactive)
Nc1ccc(C(=O)Oc2ccccc2)c(O)c1 [phenyl-aminosalicylate] (10 µM),morphology score,[1],0.0987
same,SARS-CoV-2 infection rate,[2],104% (inactive)
COc1ccc(CN2CCN(C(c3ccc(F)cc3)c3ccc(F)cc3)CC2)c(OC)c1OC [lomerizine] (10 µM),morphology score,[1],0.0043
same,SARS-CoV-2 infection rate,[2],108% (inactive)
Cc1ccc(=O)n(-c2ccc(O)cc2)c1 (10 µM),morphology score,[1],-0.0543
same,SARS-CoV-2 infection rate,[2],94.5% (inactive)
O=[N+]([O-])c1cc(Cl)ccc1S(=O)(=O)N1CCN(Cc2ccccc2)CC1 (10 µM),morphology score,[1],-0.0654
same,SARS-CoV-2 infection rate,[2],112% (inactive)
O=C(CN1CCN(C(=O)c2ccco2)CC1)Nc1cc(C(F)(F)F)ccc1Cl (10 µM),morphology score,[1],0.00654
same,SARS-CoV-2 infection rate,[2],103% (inactive)
COc1ccc(S(=O)(=O)Nc2cccnc2Nc2ccc(O)cc2)cc1 (10 µM),morphology score,[1],-0.213
same,SARS-CoV-2 infection rate,[2],106% (inactive)
CC1(C)OC[C@@H](COC(=O)CCc2ccc(OC[C@@H](O)CNCCNC(=O)N3CCOCC3)cc2)O1 [landiolol] (10 µM),morphology score,[1],-0.108
same,SARS-CoV-2 infection rate,[2],113% (inactive)
CS(=O)(=O)Nc1ccc2oc3c(OC(F)F)ccc(C(=O)Nc4c(Cl)cncc4Cl)c3c2c1 [oglemilast] (10 µM),morphology score,[1],0.291
same,SARS-CoV-2 infection rate,[2],92% (inactive)
CCC1(C2=NCCN2)Cc2ccccc2O1 (centres undefined) [efaroxan] (10 µM),morphology score,[1],0.165
same,SARS-CoV-2 infection rate,[2],95% (inactive)
CC(=O)NS(=O)(=O)c1ccc(NC(=O)c2ccccc2C(=O)O)cc1 [phthalylsulfacetamide] (10 µM),morphology score,[1],0.21
same,SARS-CoV-2 infection rate,[2],99.5% (inactive)
C[C@H]1CNCCCN1S(=O)(=O)c1cccc2cncc(F)c12 [ripasudil] (10 µM),morphology score,[1],0.438
same,SARS-CoV-2 infection rate,[2],112% (inactive)
CC(C)Nc1nc2cc(Cl)c(Cl)cc2n1[C@H]1O[C@@H](CO)[C@H](O)[C@@H]1O [maribavir] (10 µM),morphology score,[1],-0.0681
same,SARS-CoV-2 infection rate,[2],122% (inactive)
COc1cc2c(cc1OCCCN1CCCC1)N=C(N)C21CCC1 (10 µM),morphology score,[1],0.0229
same,SARS-CoV-2 infection rate,[2],106% (inactive)
OC[C@H]1NCC[C@@H](O)[C@@H]1O [fagomine] (10 µM),morphology score,[1],-0.0114
same,SARS-CoV-2 infection rate,[2],105% (inactive)
CCN1CCCC1CNC(=O)c1cc(S(=O)(=O)CC)c(N)cc1OC (centres undefined) [amisulpride] (10 µM),morphology score,[1],0.114
same,SARS-CoV-2 infection rate,[2],105% (inactive)
CC1COc2c(N3CCN(C)CC3)c(F)cc3c(=O)c(C(=O)O)cn1c23 (centres undefined) [ofloxacin] (10 µM),morphology score,[1],0.0901
same,SARS-CoV-2 infection rate,[2],104% (inactive)
CC(C)(C)S(=O)(=O)N[C@H]1CC[C@H](C(=O)Nc2ccc(C(F)(F)F)cn2)CC1 [velneperit] (10 µM),morphology score,[1],-0.0103
same,SARS-CoV-2 infection rate,[2],115% (inactive)
CC(C)(C)C(=O)OCC(=O)[C@H]1CC[C@H]2[C@@H]3CCC4=CC(=O)CC[C@]4(C)[C@H]3CC[C@]12C [desoxycorticosterone-pivalate] (10 µM),morphology score,[1],0.123
same,SARS-CoV-2 infection rate,[2],106% (inactive)
CN1C2CCCC1CC(NC(=O)c1nn(C)c3ccccc13)C2 (centres undefined) [granisetron] (10 µM),morphology score,[1],-0.16
same,SARS-CoV-2 infection rate,[2],98.5% (inactive)
O=c1cc(-c2ccccc2)oc2cc(O)c(O)c(O)c12 [baicalein] (10 µM),morphology score,[1],0.196
same,SARS-CoV-2 infection rate,[2],85% (inactive)
